Columns and labels:
Settings in all cases: concentration: 1 μM,replicates: in singlicate; n = 1
[1] = test system: RIOK1
[2] = test system: RIOK2
[3] = test system: RIOK3
[4] = test system: RIPK1
[5] = test system: RIPK2
[6] = test system: RIPK4
[7] = test system: RIPK5
[8] = test system: ROCK1
[9] = test system: ROCK2
[10] = test system: ROS1
[11] = test system: RPS6KA4(Kin.Dom.1-N-terminal)
[12] = test system: RPS6KA4(Kin.Dom.2-C-terminal)
[13] = test system: RPS6KA5(Kin.Dom.1-N-terminal)
[14] = test system: RPS6KA5(Kin.Dom.2-C-terminal)
[15] = test system: T1, RSK1(Kin.Dom.1-N-terminal)
T1 construct: gene RPS6KA1

[16] = test system: T2, RSK1(Kin.Dom.2-C-terminal)
T2 construct: gene RPS6KA1

[17] = test system: T3, RSK2(Kin.Dom.1-N-terminal)
T3 construct: gene RPS6KA3

[18] = test system: T4, RSK2(Kin.Dom.2-C-terminal)
T4 construct: gene RPS6KA3

[19] = test system: T5, RSK3(Kin.Dom.1-N-terminal)
T5 construct: gene RPS6KA2

[20] = test system: T6, RSK3(Kin.Dom.2-C-terminal)
T6 construct: gene RPS6KA2
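Further: KINOMEscan kinase panel screen.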

Compound | %Inh [1] | %Inh [2] | %Inh [3] | %Inh [4] | %Inh [5] | %Inh [6] | %Inh [7] | %Inh [8] | %Inh [9] | %Inh [10] | %Inh [11] | %Inh [12] | %Inh [13] | %Inh [14] | %Inh [15] | %Inh [16] | %Inh [17] | %Inh [18] | %Inh [19] | %Inh [20]
CS(=O)(=O)c1cccc(CNc2nc(Nc3ccc4c(c3)[C@@H]3C[C@@H]4CNC3=O)ncc2C(F)(F)F)c1 | 76% | 0% | 67% | 0% | 0% | 77% | 75% | 0% | 0% | 86% | 33% | 0% | 0% | 46% | 66% | 7% | 84% | 0% | 85% | 13%
FC(F)(F)c1cc(Br)cc(Nc2nccc(-c3cnn4ncccc34)n2)c1 [GW810578] | 0% | 82% | 0% | 4% | 69% | 20% | 15% | 36% | 23% | 12% | 0% | 0% | 0% | 0% | 0% | 0% | 17% | 0% | 3% | 9%
Cn1ccc2ncnc(Oc3ccc(NC(=O)Nc4cc(C(C)(C)C)on4)c(Cl)c3)c21 | 2% | 29% | 1% | 15% | 83% | 12% | 11% | 3% | 0% | 46% | 0% | 13% | 0% | 6% | 0% | 17% | 16% | 1% | 0% | 8%
COC(=O)Nc1nc2cc(Oc3ccc(NC(=O)Nc4cc(C(F)(F)F)ccc4Cl)cc3)ccc2[nH]1.Cl [GW697465] | 0% | 2% | 0% | 41% | 43% | 1% | 0% | 26% | 24% | 42% | 0% | 0% | 14% | 0% | 0% | 0% | 0% | 10% | 21% | 13%
N#Cc1cccc(C(=O)NC2CCN(c3ccnc(Nc4ccc(F)cc4)n3)C2)c1 (stereo not drawn) [GSK1379708] | 24% | 0% | 0% | 0% | 0% | 6% | 0% | 0% | 0% | 13% | 0% | 0% | 0% | 0% | 15% | 0% | 0% | 0% | 0% | 0%
O=C(Nc1cccc(C(F)(F)F)c1)c1cccc(Oc2ccc3nccn3n2)c1 | 0% | 0% | 15% | 1% | 0% | 17% | 7% | 33% | 22% | 6% | 9% | 0% | 8% | 0% | 25% | 0% | 10% | 48% | 23% | 68%
O=C(Nc1ccc(Oc2ccc3nc(NC(=O)C4CC4)cn3n2)c(F)c1)c1cccn(-c2ccccc2)c1=O | 13% | 0% | 31% | 80% | 4% | 0% | 0% | 0% | 0% | 0% | 50% | 0% | 0% | 9% | 0% | 0% | 0% | 28% | 0% | 0%
O=C(NCC1CC1)c1ccc(-c2cc(C(=O)NC3CC3)ccc2F)cc1 [GW810445] | 1% | 0% | 0% | 0% | 0% | 0% | 0% | 58% | 9% | 0% | 7% | 0% | 0% | 7% | 0% | 3% | 0% | 0% | 0% | 0%
CC(=O)Nc1ccc(-c2cc3ncnc(SCC(=O)O)c3s2)cc1 | 8% | 0% | 15% | 0% | 0% | 2% | 14% | 0% | 0% | 6% | 6% | 47% | 0% | 15% | 0% | 25% | 0% | 0% | 14% | 19%
Cc1cccc2c(-c3ccncc3)c(-c3ccc(F)cc3)nn12.Cl [GW461487] | 0% | 100% | 0% | 0% | 48% | 0% | 0% | 18% | 12% | 0% | 0% | 0% | 0% | 6% | 11% | 51% | 3% | 32% | 0% | 19%
Cc1ccc(CC(=O)N2CCc3cc(-c4cn(C)c5ncnc(N)c45)ccc32)cc1 [GSK2634758] | 25% | 0% | 0% | 100% | 76% | 0% | 62% | 0% | 21% | 9% | 16% | 0% | 3% | 0% | 9% | 4% | 0% | 4% | 7% | 0%
O=C(NOCC1CC1)c1cc(Br)c(F)c(F)c1Nc1ccc(I)cc1Cl | 0% | 0% | 0% | 0% | 0% | 0% | 0% | 0% | 0% | 0% | 0% | 0% | 0% | 9% | 0% | 38% | 9% | 0% | 1% | 33%
COc1ccc(Nc2nccc(N3CCC(NC(=O)c4cccc(C#N)c4)C3)n2)cc1 (stereo not drawn) [GSK1379730] | 34% | 0% | 5% | 0% | 0% | 0% | 0% | 25% | 14% | 23% | 15% | 0% | 5% | 0% | 0% | 0% | 0% | 18% | 0% | 2%
O=C(Nc1cccc(Oc2ccc3nccn3n2)c1)Nc1cccc(C(F)(F)F)c1 | 0% | 0% | 0% | 5% | 12% | 0% | 0% | 3% | 0% | 0% | 24% | 0% | 0% | 0% | 0% | 9% | 8% | 25% | 0% | 0%
COc1cc2c(Nc3ccc(NC(=O)c4ccccc4)cc3)ncnc2cc1OCCCN1CCOCC1 [GSK301329] | 26% | 14% | 21% | 0% | 55% | 0% | 2% | 1% | 0% | 3% | 20% | 0% | 0% | 0% | 11% | 0% | 0% | 1% | 0% | 0%
CC(C)c1nc(-c2cccc(NS(=O)(=O)c3ccccc3)c2)c(-c2ccnc(Nc3ccc4c(c3)CN(C)CC4)n2)s1 [GSK1649598] | 18% | 0% | 24% | 0% | 98.7% | 36% | 8% | 0% | 0% | 0% | 33% | 0% | 4% | 0% | 73% | 44% | 10% | 0% | 15% | 0%
COC(=O)c1cccc(NC(=O)NC2CCN(c3ccnc(Nc4cc(OC)c(OC)c(OC)c4)n3)C2)c1 (stereo not drawn) [GSK1379767] | 70% | 0% | 67% | 23% | 24% | 26% | 0% | 24% | 20% | 30% | 0% | 0% | 0% | 30% | 21% | 5% | 7% | 1% | 9% | 29%
CCOC(=O)N1CCC(n2cnc(-c3ccc(F)cc3)c2-c2ccnc(N)n2)CC1 [SB-219952] | 51% | 24% | 35% | 18% | 34% | 64% | 5% | 45% | 12% | 15% | 6% | 7% | 1% | 0% | 11% | 32% | 23% | 0% | 8% | 36%
COc1cccc(CNC(=O)NC2CCN(c3ccnc(Nc4cc(OC)c(OC)c(OC)c4)n3)C2)c1 (stereo not drawn) [GSK1379765] | 63% | 0% | 56% | 17% | 0% | 40% | 5% | 67% | 76% | 48% | 1% | 0% | 0% | 0% | 17% | 0% | 7% | 29% | 22% | 1%
O=c1[nH]cc(-c2ccc(O)cc2)c2sc(-c3ccncc3)cc12 [GSK1033723] | 1% | 14% | 6% | 26% | 16% | 0% | 5% | 10% | 18% | 0% | 0% | 0% | 4% | 21% | 10% | 0% | 0% | 23% | 0% | 3%
O=C(Nc1ccccc1)c1cccc(Oc2ccc3nccn3n2)c1 | 0% | 11% | 8% | 15% | 0% | 26% | 0% | 34% | 0% | 0% | 0% | 10% | 0% | 16% | 0% | 100% | 9% | 46% | 24% | 0%

Reference: article PMC5540273 (PLoS ONE, 2017)
